This note sets out measurements from PubChem BioAssay (NCI).

About 83,000 compounds went through this panel and 20% of them were active in at least one assay; those are over-represented in the sample as a whole.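 Testing used 96-well plates and a 48-hour single-concentration exposure. Example: -40 means 40% of the starting cells died.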 Values without a mark were called inactive. Calls of active or inactive are those of the source. The calls were made as follows: active = growth percent below 10; inactive = the rest.

Test systems include SR leukemia; RPMI-8226 leukemia; OVCAR-8 ovarian; OVCAR-5 ovarian; OVCAR-4 ovarian; SK-OV-3 ovarian; IGROV1 ovarian; HS 578T breast; NCI/ADR-RES ovarian.
Holding throughout (experiment): NCI-60 one-dose screen, 48 h (100 = growth as untreated, 0 = no growth, -100 = all killed)
Conditions in all cases: 10 µM unless noted

Take `O=C1[C@@H]2Cc3c([nH]c4ccccc34)[C@H](c3ccc(Cl)cc3)N2C(=O)CN1C1CCN(Cc2ccccc2)CC1`: the growth is 4.81% (active) with SR leukemia; 21.8% in the test with RPMI-8226 leukemia; 64.4% in the test with OVCAR-8 ovarian; 85.5% in the test with OVCAR-5 ovarian; 54.4% in the test on OVCAR-4 ovarian; 89.6% in the test on SK-OV-3 ovarian. The figures for the growth in the test on IGROV1 ovarian, with HS 578T breast and in the test with NCI/ADR-RES ovarian were 43.3%, 65.5% and 52.6%, respectively.
Take `Cc1ccc([C@H]2c3[nH]c4ccccc4c3C[C@H]3C(=O)N(CCCCCCC(=O)NO)CC(=O)N23)s1`: the growth with SR leukemia is 23%; in the test with RPMI-8226 leukemia, 27.9%; in the test with OVCAR-8 ovarian, 44.4%; with OVCAR-5 ovarian, 52.8%; in the test on OVCAR-4 ovarian, 79.5%; in the test with SK-OV-3 ovarian it was 86.3%. Moreover, the growth in the test on IGROV1 ovarian was 55.7%; in the test on HS 578T breast, 76.6%; in the test on NCI/ADR-RES ovarian it was 94.3%.
`Nc1cc(C(=O)N/N=C\c2ccc(OC(F)F)c(OC3CCCC3)c2)nn1CC(O)c1ccccc1` (configuration not stated): the growth with SR leukemia is 88.1%; in the test on RPMI-8226 leukemia it was 87.5%; in the test with OVCAR-8 ovarian it was 96.9%; with OVCAR-5 ovarian, 108%; with OVCAR-4 ovarian, 91.4%; with SK-OV-3 ovarian it was 105%. The growth with IGROV1 ovarian was 108%; with HS 578T breast, 109%; with NCI/ADR-RES ovarian, 109%.
`Clc1ccc2[nH]cc(-c3nn4cc(-c5cccnc5)nc4s3)c2c1`: the growth is 109% with SR leukemia; 86.9% with RPMI-8226 leukemia; 103% in the test with OVCAR-8 ovarian; 108% with OVCAR-5 ovarian; 105% with OVCAR-4 ovarian; 91% in the test on SK-OV-3 ovarian. For the same molecule, the growth is 87.9% with IGROV1 ovarian, 93.6% in the test on HS 578T breast and 102% in the test with NCI/ADR-RES ovarian.
Consider `Cc1cc(=O)oc2cc(OCCCOc3ccc(/C=C/C(=O)Nc4ccc(Br)cc4)cc3)ccc12`, for which the growth with SR leukemia was 51.8%; in the test with RPMI-8226 leukemia, 75.6%; in the test with OVCAR-8 ovarian, 83.9%; in the test with OVCAR-5 ovarian it was 95.4%; in the test with OVCAR-4 ovarian it was 105%; in the test on SK-OV-3 ovarian, 98.2%. The results for the growth in the test with IGROV1 ovarian, with HS 578T breast and with NCI/ADR-RES ovarian were 72.7%, 76.3% and 64.6%, respectively.
For `N#C/C(=C\c1ccc(-c2ccc(Cl)cc2)o1)C(=O)Nc1ncc(Cc2ccc(Br)cc2)s1`, the growth in the test with SR leukemia is 16.8%; with RPMI-8226 leukemia, 64.1%; with OVCAR-8 ovarian, 6.49% (active); in the test on OVCAR-5 ovarian, 42.4%; in the test on OVCAR-4 ovarian it was -26.7% (active); with SK-OV-3 ovarian, 70.3%. For the same molecule, the growth in the test with IGROV1 ovarian was 7.06% (active); in the test with HS 578T breast, -2.91% (active); with NCI/ADR-RES ovarian, 8.56% (active).
On to `C/C(=N\NC(=O)Nc1ccccc1)c1nnn(-c2ccc([N+](=O)[O-])cc2)c1C`, for which the growth in the test on SR leukemia was 100%; with RPMI-8226 leukemia, 102%; in the test on OVCAR-8 ovarian, 102%; in the test on OVCAR-5 ovarian it was 112%; in the test on OVCAR-4 ovarian, 105%; in the test on SK-OV-3 ovarian it was 109%. In addition, the growth in the test on IGROV1 ovarian is 112%; with HS 578T breast, 116%; in the test with NCI/ADR-RES ovarian, 102%.
`COc1ccc(-c2cc(-c3ccc(N4CCOCC4)cc3)n3c(n2)nc2ccccc23)cc1OC`: the growth was 70.3% in the test on SR leukemia; 57.5% with RPMI-8226 leukemia; 82.5% with OVCAR-8 ovarian; 108% in the test with OVCAR-5 ovarian; 87.9% in the test on OVCAR-4 ovarian; 118% with SK-OV-3 ovarian. In addition, the growth was 95.1% in the test with IGROV1 ovarian, 98.2% in the test with HS 578T breast and 87.9% in the test on NCI/ADR-RES ovarian.
For the molecule `Cn1c2nc3ccccc3c-2cc2ccccc21`, the growth in the test on SR leukemia was 18.7%; with RPMI-8226 leukemia, 54.9%; in the test on OVCAR-8 ovarian, 32.8%; in the test with OVCAR-5 ovarian, 48%; in the test on OVCAR-4 ovarian, 50%; with SK-OV-3 ovarian it was 48.9%. Further, the growth was -10.8% (active) in the test on IGROV1 ovarian, 55.9% in the test with HS 578T breast and 42.6% in the test with NCI/ADR-RES ovarian.
As to `N#Cc1c(-c2ccc(Br)cc2)cc(-c2c[nH]c3ccccc23)nc1N`, the growth with SR leukemia is 25.4%; with RPMI-8226 leukemia, 34.4%; with OVCAR-8 ovarian it was 66.4%; in the test with OVCAR-5 ovarian, 63.9%; in the test on OVCAR-4 ovarian, 74.7%; with SK-OV-3 ovarian it was 52.6%. Moreover, the growth was 34.4% in the test with IGROV1 ovarian, 58.6% with HS 578T breast and 24.9% with NCI/ADR-RES ovarian.
Turning to `CCCCCc1ccc(S(=O)(=O)Nc2cc(-c3csc(N)n3)ccc2OC)cc1`, the growth was 98.9% with SR leukemia; 78.2% with RPMI-8226 leukemia; 95.9% in the test on OVCAR-8 ovarian; 110% in the test with OVCAR-5 ovarian; 100% in the test on OVCAR-4 ovarian; 127% with SK-OV-3 ovarian. For the same molecule, the growth in the test on IGROV1 ovarian is 84.5%; in the test on HS 578T breast it was 97.1%; in the test with NCI/ADR-RES ovarian, 88%.
Take `O=C(N/N=C\c1ccc([N+](=O)[O-])cc1)c1ccc2nc(-c3ccc(Br)cc3)[nH]c2c1`: the growth in the test with SR leukemia is -3.17% (active); with RPMI-8226 leukemia, 6.03% (active); in the test with OVCAR-8 ovarian, 13.5%; with OVCAR-5 ovarian it was 44.8%; in the test with OVCAR-4 ovarian, 21.3%; in the test with SK-OV-3 ovarian, 45%. For the same molecule, the growth with IGROV1 ovarian is 18%; with HS 578T breast, 23.2%; in the test with NCI/ADR-RES ovarian it was 71.4%.
For the molecule `O=C(CCCCCCN1CC(=O)N2[C@@H](c3ccc(Cl)s3)c3[nH]c4ccccc4c3C[C@H]2C1=O)NO`, the growth was 14.7% in the test on SR leukemia; 17% with RPMI-8226 leukemia; 38.5% with OVCAR-8 ovarian; 39.3% in the test on OVCAR-5 ovarian; 64.6% in the test on OVCAR-4 ovarian; 78.7% with SK-OV-3 ovarian. Further, the growth is -20.6% (active) in the test on IGROV1 ovarian, 65.5% in the test with HS 578T breast and 98.5% in the test with NCI/ADR-RES ovarian.
